PubChem BioAssay (NCI)
The panel holds about 83,000 compounds, 20% with a hit somewhere; the sample as a whole holds those more often.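 Plates (96-well) were seeded with cells, treated with compound at one concentration, and incubated for 48 hours before percent growth was determined.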 The source made the active and inactive calls. The calls were made as follows: active = growth percent below 10; inactive = the rest.

tested on: U251 CNS; assay: NCI-60 one-dose screen, 48 h (100 = growth as untreated, 0 = no growth, -100 = all killed); details: 10 µM unless noted

Which growth does the source give for `CCCCCCCC[C@@H]1N[C@@H](C(=O)OC)Cc2c1[nH]c1ccccc21` here?
The growth was 91.5% (inactive).

For `COC(=O)c1cc(N=C2NC(=O)/C(=C/C=C/c3ccccc3)S2)ccc1O`, which growth is on record?
Its growth is 22.6% (inactive).

`CSc1nnc(-c2cc3c([nH]c4ccccc43)c(-c3cccc(O)c3)n2)n1-c1ccccc1` was tested. Which growth did it give?
The growth was 32.3% (inactive).

How did the growth turn out when `Cc1ccc(-c2nc([P+](c3ccccc3)(c3ccccc3)c3ccccc3)c(S(=O)(=O)c3ccc(C)cc3)o2)cc1` was run?
The growth was 3.23% (active).

With `O=S(=O)(NCCNc1nccc(-c2c(-c3ccc(F)c(O)c3)nc3occn23)n1)c1ccc(Cl)cc1` as the molecule, how does the growth read?
The growth was 93.9% (inactive).

`COc1ccc2c(c1)c(-c1nc(-c3c[nH]c4ccncc34)cs1)cn2C` was tested. Which growth did it give?
Its growth is -91.9% (active).

With `CC(C)c1ccc(C(=O)Nc2nc3ccc(O)c(CN(C)C)c3s2)cc1` as the molecule, how does the growth read?
Its growth is 69.1% (inactive).

`O=C1Nc2ccccc2/C1=C/c1nc2ccccc2c(=O)[nH]1` was tested. Which growth did it give?
The growth was 96.3% (inactive).

How did the growth turn out when `O=C(c1ccccc1)c1ccc(C2CCCCC2)cc1` was run?
Its growth is 88.9% (inactive).

For `C=CC(=O)N1CCN(c2cccc(Oc3nccc(Nc4nnc(-c5ccc(Br)cc5)s4)n3)c2)CC1`, which growth is on record?
The growth was 56.8% (inactive).

Which growth does the source give for `O=C1C(Cl)=C(Nc2ccc(S(=O)(=O)N3CCOCC3)cc2)C(=O)c2ccccc21` here?
The growth was 44.6% (inactive).

With `CCOC(=O)C1=C(C)NC(=O)NC1c1c(Cl)n(CCCl)c2ccccc12` (centres undefined) as the molecule, how does the growth read?
Its growth is 94.4% (inactive).

`CCCC/C=C/[C@@H]1C[C@H]1CCO` was tested. Which growth did it give?
The growth was 101% (inactive).

Which growth does the source give for `C=C(CBr)[C@@H]1CC[C@]2(C(=O)O)CC[C@]3(C)[C@H](CC[C@@H]4[C@@]5(C)CCC(=O)C(C)(C)[C@@H]5CC[C@]43C)[C@@H]12` here?
Its growth is 70.9% (inactive).
